PubChem BioAssay (Tox21)
Values joined by “and” are separate entries in the source; they are usually repeats but may differ in a detail not shown here. Equal entries are not always repeated. Records with an inconclusive call do not appear. Unmarked numbers belong to inactive results. Active and inactive are the calls of the source. Calls follow the shape of the dose curve; as a rule, active = well fitted cell-killing curve with a large enough effect in the repeat runs; inconclusive = weak or mixed curves; inactive = no such curve, though single readings can be large or run the other way.

Assay: qHTS assay for identifying genotoxic compounds that show differential cytotoxicity against isogenic chicken DT40 cell lines with known DNA damage response pathways - Rad54/Ku70 mutant cell line (AID 743015); also: nearly all actives have a fitted effect of over 60% in size
Conditions: DT40 Rad54/Ku70 mutant viability, CellTiter-Glo, 40 h; series mostly up to 66.8 µM; activity change, negative = cytotoxicity: at the top concentration
% is scaled to controls: 0 for no effect and ±100 for the full control effect; potency is read from the fitted curve at half-maximal effect.

With N#CC(C#N)=NNc1cccc(Cl)c1 the Potency was 2.43 µM (active).
With Oc1cc(Cl)cc(Cl)c1 the Potency was 61.8 µM (active).
In the case of CC(=O)[O-].CC(=O)[O-].CC(=O)[O-].[Cr+3], the Potency is reported as 19.3 µM (active).
For O=C1C2(Cl)C3(Cl)C4(Cl)C(Cl)(Cl)C5(Cl)C3(Cl)C1(Cl)C5(Cl)C24Cl (stereo not given), the Potency was 19 µM (active) and 26.1 µM (active).
In the case of CC(C)N(C(=O)CCl)c1ccccc1, the Potency is reported as 9.69 µM (active) and 7.7 µM (active).
With CCNc1nc(NC(C)C(C)C)nc(SC)n1 (stereo not given) the Potency was 61.1 µM (active).
With COP(=O)(OC)O/C(=C\Cl)c1cc(Cl)c(Cl)cc1Cl the Potency was 17.2 µM (active).
In the case of CC(=O)C(Cl)C(=O)N(C)C (stereo not given), the Potency is reported as 61.1 µM (active).

In order of rising “activity change, negative = cytotoxicity” value:
1. CC(C)=CC1C(C(=O)OC(C#N)c2cccc(Oc3ccccc3)c2)C1(C)C (stereo not given)  -8.45%
2. O=C(Cl)c1ccccc1F  -3.25%
3. Brc1ccc(Oc2ccc(Br)cc2Br)c(Br)c1  -0.834%
4. CCCCN(CCCC)C(=S)[S-].CCCCN(CCCC)C(=S)[S-].[Ni+2]  -0.713%
5. Nc1cc(Cl)ccc1Cl  1.87%
6. C#CC1(O)CCCCC1  3.02%
7. CC(C)C(Br)C(=O)NC(N)=O (stereo not given)  3.2%
8. ClC(Cl)C(Cl)(Cl)Cl  4.7%
9. CCOC(=O)Cc1ccccc1  5.61%
10. CC(C)Br  6.25%
11. CCOP(=O)(Sc1ccccc1)Sc1ccccc1  21.9%

In order of rising “activity change, negative = cytotoxicity” value:
1. CCCN  -2.87% [at 95.1 µM]
2. CCCC[N+]1(C)CCCC1 (tested in a mixture with another compound)  -0.812% [at 95.1 µM]
3. C=Cc1cccc(CCl)c1  2.36% [at 95.1 µM]
4. c1ccc2c(c1)cc1ccc3cccc4ccc2c1c34  4.59% [at 95.1 µM]
5. Brc1cccc(-c2ccccc2)c1  4.9% [at 95.1 µM]
6. O=C(Nc1ccc(F)cc1F)c1cccnc1Oc1cccc(C(F)(F)F)c1  6.31% [at 95.1 µM]
7. CN1CCc2cc3c(cc2C1O)OCO3 (stereo not given)  15% [at 95.1 µM]

With CC(=O)[O-].CC(=O)[O-].CC(=O)[O-].[Sb+3] the activity change, negative = cytotoxicity was -0.679% [at 8.55 µM].

Assay: qHTS assay to identify small molecule antagonists of the androgen receptor (AR) signaling pathway - cell viability counter screen (AID 743033; also: nearly all actives have a fitted effect of over 45% in size)
Conditions: AR-bla HEK293 viability, CellTiter-Glo luminescence, 16 h; series mostly up to 58.5 µM; activity change, negative = cytotoxicity: at the top concentration

In order of rising “activity change, negative = cytotoxicity” value:
1. CCC(C)c1cccc(C(C)CC)c1O (stereo not given)  -26.6%
2. CC(=O)C(Cl)C(=O)N(C)C (stereo not given)  -19.4%
3. ClC(Cl)C(Cl)(Cl)Cl  -12%
4. CCOP(=O)(Sc1ccccc1)Sc1ccccc1  -10.3%
5. CC(=O)[O-].CC(=O)[O-].CC(=O)[O-].[Cr+3]  -10.3%
6. CC1(C)C(C=C(Cl)Cl)C1C(=O)OC(C#N)c1ccc(F)c(Oc2ccccc2)c1 (stereo not given)  -4.55%
7. CC(C)=CC1C(C(=O)OC(C#N)c2cccc(Oc3ccccc3)c2)C1(C)C (stereo not given)  -3.56%
8. c1csc(-c2ccc(-c3cccs3)s2)c1  -0.52%
9. CCCCN(CCCC)C(=S)[S-].CCCCN(CCCC)C(=S)[S-].[Ni+2]  -0.517%
10. CCOC(=O)Cc1ccccc1  -0.167%
11. Nc1cc(Cl)ccc1Cl  0.0333%
12. O=C(Cl)c1ccccc1F  0.273%
13. Cc1c([N+](=O)[O-])c(C)c([N+](=O)[O-])c(C(C)(C)C)c1[N+](=O)[O-]  0.695%
14. CC(C)Br  1.68%
15. Brc1ccc(Oc2ccc(Br)cc2Br)c(Br)c1  2.15%
16. c1ccc2nc(N3CCNCC3)ccc2c1  2.16%
17. C[C@H]1[C@H](c2ccc(Cl)cc2)SC(=O)N1C(=O)NC1CCCCC1  2.4%
18. CCNc1nc(NC(C)C(C)C)nc(SC)n1 (stereo not given)  2.41%
19. NC1CCC(CC2CCC(N)CC2)CC1 (stereo not given)  4.17%
20. N#Cc1ccc(N(CC(N)=O)CC(F)(F)F)cc1C(F)(F)F  6.5%
21. CC(C)C(Br)C(=O)NC(N)=O (stereo not given)  6.87%
22. C#CC1(O)CCCCC1  9.85%

With N#CC(C#N)=NNc1cccc(Cl)c1 the Potency was 2.45 µM (active).
For O=C1C2(Cl)C3(Cl)C4(Cl)C(Cl)(Cl)C5(Cl)C3(Cl)C1(Cl)C5(Cl)C24Cl (stereo not given), the Potency was 38.3 µM (active) and 46.9 µM (active).

In order of falling “activity change, negative = cytotoxicity” value:
1. C=Cc1cccc(CCl)c1  4.01% [at 78.9 µM]
2. Brc1cccc(-c2ccccc2)c1  0.302% [at 78.9 µM]
3. O=C(Nc1ccc(F)cc1F)c1cccnc1Oc1cccc(C(F)(F)F)c1  0.137% [at 78.9 µM]
4. c1ccc2c(c1)cc1ccc3cccc4ccc2c1c34  -0.017% [at 78.9 µM]
5. COc1ccc2[nH]cc(CCN(C(C)C)C(C)C)c2c1  -0.213% [at 78.9 µM]
6. CCCN  -0.257% [at 78.9 µM]
7. CCCC[N+]1(C)CCCC1 (tested in a mixture with another compound)  -0.891% [at 78.9 µM]
8. CN1CCc2cc3c(cc2C1O)OCO3 (stereo not given)  -4.98% [at 78.9 µM]

CC(=O)[O-].CC(=O)[O-].CC(=O)[O-].[Sb+3] showed an activity change, negative = cytotoxicity of -2.21% [at 7.04 µM].
